The assay deals with UniProt P0AEZ1. Briefly: log2 fold change of tryptic peptide abundance, ligand vs vehicle (limited proteolysis) (log2 ratio); higher = more trypsin-susceptible (destabilized). To be noted: peptide sequence: DYWNNGIR; peptide start residue: 105; ligand concentration: 5 mM; sample: E. coli desalted lysate; replicate design: treated before aliquoting. On the procedure:
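HT-PELSA: desalted E. coli K-12 BW25113 lysate (with 12 mM MgCl2) incubated with 5 mM ATP (pH 7) or water for 30 min at 25 C, then a 4 min trypsin pulse at 22 C. Peptides were quantified by DIA-MS (4 replicates). Value is the peptide log2 fold change (treated/control); negative = stabilized. Scale: negative = ligand-stabilized region.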
Chain of UniProt P0AEZ1 (P0AEZ1 whole entry): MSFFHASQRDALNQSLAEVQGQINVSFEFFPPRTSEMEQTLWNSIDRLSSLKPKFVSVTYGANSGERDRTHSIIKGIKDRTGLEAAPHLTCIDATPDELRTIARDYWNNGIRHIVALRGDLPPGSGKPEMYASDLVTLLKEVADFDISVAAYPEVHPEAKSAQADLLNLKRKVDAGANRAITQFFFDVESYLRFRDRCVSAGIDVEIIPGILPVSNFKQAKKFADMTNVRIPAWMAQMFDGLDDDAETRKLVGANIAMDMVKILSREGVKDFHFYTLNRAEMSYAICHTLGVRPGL
For `Nc1ncnc2c1ncn2[C@@H]1O[C@H](COP(=O)(O)OP(=O)(O)OP(=O)(O)O)[C@@H](O)[C@H]1O` [adenosine 5'-triphosphate], the log2 fold change is -1.01.

Values taken from the supplement of paper PMC12819154, “High-throughput peptide-centric local stability assay extends protein–ligand identification to membrane proteins, tissues and bacteria” (Nature Structural & Molecular Biology, 2025).
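Also: lysate desalted by size exclusion to strip endogenous ATP, peptide intensities built from DIA-NN precursor signals, and peptides missing any value discarded before comparison.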
